# Data from ChEMBL document CHEMBL4296182, “CO-ADD screening of NIH NCI Diversity Set V”.
# For part of these data: Results with a measured potency or affinity are listed apart.
# Columns and labels:
# Staphylococcus aureus = assay: Antibacterial activity against Staphylococcus aureus MRSA ATCC 43300 (CO-ADD:GP_020); MIC in CAMBH media using NBS plates, by Resazurin F(560/590); type: functional; conditions: Concentration 20 uM, ASSAY_TEST Inhibition of Bacterial Growth, detection method Resazurin, Fluorescence (ex560/em590), MEDIA CAMHB, plate type 384well, CORNING #3640, time 18 hr
# Acinetobacter baumannii = assay: Antibacterial activity against Acinetobacter baumannii ATCC 19606 (CO-ADD:GN_034); MIC in CAMBH media using NBS plates, by Resazurin F(560/590); type: functional; conditions: Concentration 20 uM, ASSAY_TEST Inhibition of Bacterial Growth, detection method Resazurin, Fluorescence (ex560/em590), MEDIA CAMHB, plate type 384well, CORNING #3640, time 18 hr
# Escherichia coli = assay: Antibacterial activity against Escherichia coli ATCC 25922 (CO-ADD:GN_001); MIC in CAMBH media using NBS plates, by Resazurin F(560/590); type: functional; conditions: Concentration 20 uM, ASSAY_TEST Inhibition of Bacterial Growth, detection method Resazurin, Fluorescence (ex560/em590), MEDIA CAMHB, plate type 384well, CORNING #3640, time 18 hr
# Klebsiella pneumoniae = conditions: Concentration 20 uM; ASSAY_TEST Inhibition of Bacterial Growth; detection method Absorption (OD600); MEDIA CAMHB; plate type 384well; NBS; CORNING #3640; time 18 hr
# Candida albicans = conditions: 20 µM
# Cryptococcus neoformans = conditions: Concentration 20 uM; ASSAY_TEST Inhibition of Fungal Growth; detection method Resazurin; Absorption (OD600-OD570); plate type 384well; NBS; CORNING #3640
Compound,Inhibition (Staphylococcus aureus),Inhibition (Acinetobacter baumannii),Inhibition (Escherichia coli),Inhibition (Klebsiella pneumoniae),Inhibition (Candida albicans),Inhibition (Cryptococcus neoformans)
c1ccc(-c2nc(-c3ccccn3)nc(-c3ccccn3)n2)nc1,2.88%,10.22%,-0.02%,10.56%,2.65%,-6.65%
CCCCCc1cc(O)nc(S)n1,5.4%,-7.23%,3.05%,2.8%,1.05%,-4.11%
CNC(=O)OCN1C(=O)C2CC=CCC2C1=O (configuration not stated),7.25%,-15.92%,10%,2.19%,-1.86%,-13.88%
Cn1c(C(=O)c2ccncc2)cc2ccccc21,10.4%,13.49%,0.36%,4.66%,5.59%,-4.68%
CCCOc1ccc(-c2nc(-c3ccc(N)cc3)cs2)cc1,6.42%,13.93%,2.89%,4.45%,5.55%,-3.2%
Cc1nc(S)nc(O)c1Cc1c(O)ccc2ccccc12,-11.57%,-9.92%,5.55%,6.39%,20.9%,-9.2%
NCCN1CCNCC1,-1.38%,-9.37%,9.81%,11.04%,1.05%,4.22%
Cc1c(CCO)c(=O)n2n1CCCC2,-14.7%,-6.34%,-10.48%,7.18%,-0.03%,3.75%
CCCOc1nc2c(c(=O)n(C)c(=O)n2C)n1C,17.4%,10%,3.82%,-6.25%,1.36%,-4.51%
Nc1cc([N+](=O)[O-])ccc1Nc1ccc(O)cc1,-9.75%,-11.21%,0.26%,0.39%,3.23%,-0.22%
Oc1ccc2c(ccc3[nH]cnc32)c1,7.97%,-12.34%,17.76%,18.56%,-0.43%,-9.86%
CC(C1=C(CCN(C)C)Cc2ccccc21)c1ccccn1.O=C(O)/C=C\C(=O)O (configuration not stated) [DIMETHINDENE MALEATE],21.63%,-11.43%,16.27%,18.33%,1.91%,-1.76%
CC1CCC(C(C)C)C(NC(=O)c2ccncc2)C1 (configuration not stated),7.04%,-17.65%,6.28%,10.65%,-0.85%,-11.13%
CCOc1ccc(NC(=O)c2cc3ccccc3cc2O)cc1,-0.31%,-4.15%,-2.29%,2.5%,7.38%,-4.09%
CS(=O)(=O)O.OC(c1cc(C(F)(F)F)nc2c(Cl)cc(Cl)cc12)C1CCCCN1 (configuration not stated),10.44%,6.66%,19.86%,9.3%,1%,-0.51%
O=C1C(Br)=Cc2cccc3cccc1c23,13.47%,-14.96%,6.58%,7.6%,32.2%,12.78%
COc1c(NC(C)=O)c2ccccc2c2ccccc12,12.56%,4.74%,1.88%,16.73%,5.3%,-2.59%
CC1=CC(C)(C)Nc2ccc(Cc3ccc4c(c3)C(C)=CC(C)(C)N4)cc21,2.44%,4.53%,-20.49%,-0.68%,14.9%,28.4%
Nc1nc(=S)ss1,5.79%,-17.7%,2.29%,13.54%,3.85%,-5.25%

Compound,Inhibition (Staphylococcus aureus),Inhibition (Acinetobacter baumannii),Inhibition (Escherichia coli),Inhibition (Klebsiella pneumoniae),Inhibition (Candida albicans),Inhibition (Cryptococcus neoformans)
CSc1nc(O)c(Nc2cccc(Cl)c2)c(O)n1,7.02%,14.23%,-1.67%,7.49%,0%,16.48%
O=C(Nc1ccc(Br)cc1)Nc1ccccc1Cl,14.34%,-1.5%,10.13%,5.62%,1.52%,-9.14%
N=C(N)Nc1ccc(NC(=N)N)cc1,18.17%,-6.06%,9.96%,17.17%,-1.51%,-0.62%
c1ccc2c(c1)Oc1cccc3cccc-2c13,13.84%,-15.64%,12.26%,8.47%,7.02%,-13.12%
NC(=O)c1ncn2c(=O)n(CCCl)nnc12 [MITOZOLOMIDE],-4.1%,10.43%,3.54%,6.17%,2.26%,-10.87%
Cc1cc(=O)[nH]/c(=N/N=C2/CCCCC2C)[nH]1 (configuration not stated),22.54%,-10.76%,10%,5.45%,-3.38%,-9.25%
O=C(Nc1cccnc1)c1cccc([N+](=O)[O-])c1,12.72%,4.9%,8.22%,4.62%,7.68%,-5.39%
Cc1ccccc1NC(=O)C(=O)Nc1ccccc1C,22.64%,-12.42%,18.63%,-3.39%,6.51%,7.92%
S=C(Sc1ccc(Cl)cc1)Sc1ccc(Cl)cc1,-6.64%,10.03%,10.65%,7.47%,2.15%,-8.72%
O=[N+]([O-])c1cccc(/C=C/c2ccccn2)c1,0.18%,-2.22%,10.58%,8.63%,0.08%,-13.12%
Cc1cccc(Nc2sc(C(=O)c3cc4cc(Cl)ccc4o3)c(N)c2C#N)c1,1.46%,-13.03%,6.28%,5.96%,0.06%,37.64%
CCCCCCCCCCC(C(=O)O)C1(C(=O)O)CCC(=O)O1 (configuration not stated),8.92%,10.41%,4.35%,3.55%,8.22%,-9.1%
Cc1nc2ccccc2nc1N1CCCC1,12.43%,-3.73%,4.2%,6.96%,2.02%,-9.29%
CCOC(=O)c1csc(-c2ccc(COC(=O)c3ccccc3)o2)n1,13.59%,3.92%,-0.69%,10.14%,4.97%,-13.35%
Oc1ccnc2c(Cl)cccc12,7.28%,2.93%,-8.1%,5.9%,3.54%,14.14%
Oc1ccc(/N=N/c2nccs2)c(O)c1,-2.42%,12.54%,-3.78%,17.07%,29.2%,2.7%
COc1ccc2nc3cc(Cl)ccc3c(Nc3cc(C(C)C)c(O)cc3C)c2c1,18.28%,-16.67%,18.01%,9.53%,-0.84%,-12.42%
CCN(CC)CCNc1c(C)cc(CO)c(Cl)c1C.O=S(=O)(O)NC1CCCCC1,5.65%,-16.4%,16.33%,7.45%,1.43%,-0.32%
